Compounds with a hit are over-represented: about 18% of the library has one in this group of screens.
GCN5L2 inh – qHTS Assay for Inhibitors of GCN5L2 | Histone acetyltransferase KAT2A (Homo sapiens), Q92830 | GCN5L2 HAT assay, ThioGlo1 CoA-SH fluorescence | Potency, µM (series often up to 58.9 µM), usual class: inhibitors | 0.21% of 390,000 active | AID 504327, 2011
Target sequence (Q92830 whole entry, looked up): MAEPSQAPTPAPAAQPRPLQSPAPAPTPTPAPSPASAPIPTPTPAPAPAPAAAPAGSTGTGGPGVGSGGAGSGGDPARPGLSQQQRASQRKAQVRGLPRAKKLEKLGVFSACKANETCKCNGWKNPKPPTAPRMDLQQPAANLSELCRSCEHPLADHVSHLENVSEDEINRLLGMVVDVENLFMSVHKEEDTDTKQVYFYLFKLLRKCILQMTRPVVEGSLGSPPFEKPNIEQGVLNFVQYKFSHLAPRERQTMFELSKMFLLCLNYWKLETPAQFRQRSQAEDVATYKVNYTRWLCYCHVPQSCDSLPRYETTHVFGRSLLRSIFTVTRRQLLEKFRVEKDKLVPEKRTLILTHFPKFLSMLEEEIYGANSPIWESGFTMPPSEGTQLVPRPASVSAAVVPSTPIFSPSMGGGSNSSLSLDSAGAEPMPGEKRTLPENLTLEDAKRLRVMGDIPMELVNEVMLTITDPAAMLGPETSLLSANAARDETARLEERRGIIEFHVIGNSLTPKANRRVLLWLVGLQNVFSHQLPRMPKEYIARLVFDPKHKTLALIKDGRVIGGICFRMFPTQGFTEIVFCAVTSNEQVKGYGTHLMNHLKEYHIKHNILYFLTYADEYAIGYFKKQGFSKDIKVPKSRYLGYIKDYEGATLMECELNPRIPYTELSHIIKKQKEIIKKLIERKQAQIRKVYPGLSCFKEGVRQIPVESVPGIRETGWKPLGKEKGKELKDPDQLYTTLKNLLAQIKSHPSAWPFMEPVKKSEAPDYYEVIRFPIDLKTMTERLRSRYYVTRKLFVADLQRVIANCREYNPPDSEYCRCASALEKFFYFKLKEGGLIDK
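GCN5L2 (20 nM) in 50mM HEPES pH 7.5, 0.1mM EDTA, 0.01% Tween-20 preincubated 15 min with compounds at room temperature. Reaction started with H3(1-25) 75uM, acetyl-CoA 70uM, ThioGlo1 50uM; CoA-thiol fluorescence (Ex340/Em540) read at 0 and 20 min.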
VDR inhibitor – Inhibitors of the vitamin D receptor (VDR): qHTS | Potency, µM, most hits filed as inhibitors | AID 504847, 2011 | Vitamin D3 receptor (Homo sapiens), P11473 | 0.93% of 400,000 active | VDR-SRC2-3 peptide fluorescence polarization, 2 h
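Compounds are added to VDR with labelled SRC2-3 coactivator peptide and held 2 h at room temperature. Inhibition of the VDR–peptide interaction is then read as a change in fluorescence polarization.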
TDP1 inh – qHTS Assay for Inhibitors of Tyrosyl-DNA Phosphodiesterase (TDP1); 0.28% of 350,000 active; recombinant TDP1, AlphaScreen DNA substrate cleavage; Tyrosyl-DNA phosphodiesterase 1 (Homo sapiens), Q9NUW8; AID 485290, 2010; Potency, µM (doses to about 130 µM), hits mostly inhibitors; further: nearly all actives have a fitted effect of over 40% in size
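Signal: AlphaScreen proximity between streptavidin donor and anti-FITC acceptor beads on intact substrate. Reaction: Tdp1 1 nM, substrate 15 nM final, 5 min RT after 15 min compound preincubation.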
DT40 TDP1 no CPT – qHTS for Inhibitors of human tyrosyl-DNA phosphodiesterase 1 (TDP1): qHTS in cells in absence of CPT; 15% of 420,000 active; DT40 Tdp1-/- hTDP1 cells, no CPT, ATP luminescence, 48 h; Potency, µM (doses to about 46.2 µM), most hits filed as inhibitors; AID 686978, 2013; further: nearly all actives have a fitted effect of over 55% in size
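Cells were dispensed at 400 per well, compounds added by pin tool, plates incubated ≥48 hr at 37 °C, then CellTiter-Glo added for 30 min at room temperature before luminescence reading. Line: DT40 Tdp1-/- complemented with hTDP1; camptothecin omitted.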
PLK1 PBD block – qHTS for Inhibitors of PLK1-PDB (polo-like kinase 1 - polo-box domain): Primary Screen | Plk1 PBD binding of FITC phosphopeptide, fluorescence polarization | Potency, µM, actives largely listed as inhibitors | 2.8% of 360,000 active | AID 720504, 2013; further: series mostly up to about 57 µM; nearly all actives have a fitted effect of over 65% in size
DT40 TDP1 CPT – qHTS for Inhibitors of human tyrosyl-DNA phosphodiesterase 1 (TDP1): qHTS in cells in presence of CPT; Potency, µM (series often up to 46.2 µM), most hits filed as inhibitors; chicken DT40 Tdp1-/-;hTDP1 cells + 20 nM CPT, ATP luminescence, 48 h; 12% of 420,000 active; AID 686979, 2013; further: nearly all actives have a fitted effect of over 55% in size
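Chicken DT40 Tdp1-/- cells complemented with human TDP1, 400 cells/well, exposed to compounds plus 20 nM camptothecin for at least 48 h at 37 C; viability read as ATP content by CellTiter-Glo luminescence.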
A number is an active result; . = inactive; ? = inconclusive; / = not tested or not shown. The call rests on the fitted dose curve; in most records, active means well fitted curve in the direction sought with a large enough effect; inconclusive means small, poorly fitted or top-dose-only effect, or another doubt; inactive means no such curve, though single readings can be large; an effect the other way counts as inactive or inconclusive.

SMILES	GCN5L2 inh	VDR inhibitor	TDP1 inh	DT40 TDP1 no CPT	PLK1 PBD block	DT40 TDP1 CPT
COc1ccc(CN2C(=O)c3ccccc3C2c2nnnn2Cc2ccccc2)cc1OC (stereo not given)	/	/	/	?	.	?
COc1ccccc1Nc1ccc(NC(=O)c2cccc([N+](=O)[O-])c2C)cc1	.	.	/	18µM	.	?
Cc1ccc(C)c(-n2c3nc(=O)[nH]c(=O)c-3cc3cc([N+](=O)[O-])ccc32)c1	.	?	.	0.82µM	7.5µM	1.2µM
COc1ccc(NC(=O)NC(C)C2CC3CCC2C3)cc1 (stereo not given)	.	.	/	.	.	.
O=S(=O)(c1ccc2ncn(O)c2c1)N1CCOCC1	.	.	.	?	.	?
Cc1ccc(-n2cc(CN3CCC(O)(c4ccccn4)CC3)c(-c3ccc(F)cc3)n2)cc1	.	.	.	?	.	?
Cc1sc2nc(CN3CCOCC3)nc(N3CCN(S(=O)(=O)c4ccccc4)CC3)c2c1C	.	.	.	?	.	?
CCOc1nc(Nc2ccc(OC)c(Cl)c2)nc(N2CCN(c3ccc(OC)cc3)CC2)n1	.	.	.	23µM	.	18µM
O=C(CCC(=O)c1ccccc1)Nc1ccc(F)c(Cl)c1	.	.	.	.	/	.
CNC1C(OC2C(O[C@@H]3C(O)C(O)[C@@H](N=C(N)N)C(O)C3N=C(N)N)OC(C)[C@@]2(O)CO)OC(CO)C(O)C1O (stereo not given in full)	.	.	.	/	/	/
N#CC1(c2ccccc2)CCN(S(=O)(=O)c2ccc(OC(F)(F)F)cc2)CC1	.	.	/	15µM	.	.
CCc1cccc(C)c1NC(=O)C(CC)n1ncn2c(cc3cc(C)ccc32)c1=O (stereo not given)	.	.	.	?	/	?
COC(CNC(=O)c1ccc2c(c1)ncn2C1CCCCCC1)OC	.	.	/	.	.	.
CCCC(=O)Nc1nc2ccc(NC(=O)c3ccccc3F)cc2s1	.	.	.	2.1µM	.	1.8µM
Cc1c(NC(=S)NNC(=O)CCC(=O)O)c(=O)n(-c2ccccc2)n1C	.	.	/	.	.	.
COc1ccc(CCn2c(C)cc(C(=O)CSc3nc(N)cc(=O)[nH]3)c2C)cc1	?	.	.	11.6µM	.	11.6µM
CCc1cccc(CC)c1NC(=O)COC(=O)c1ccccc1-c1nc2ccccc2s1	.	.	.	16µM	.	21µM
COc1cc(/C=C/C(=O)c2ccc(NS(=O)(=O)c3ccc(C)cc3)cc2)ccc1OC(F)F	.	.	.	18µM	.	?
COc1ccc(CC(N)c2csc(NC(=O)c3cccs3)n2)cc1 (stereo not given)	/	/	/	23.1µM	.	18.4µM
O=S1(=O)N[C@@H](Cc2ccccc2)COc2cc(Br)ccc21	.	.	/	.	.	.
O=C(NCCc1ccc(Cl)cc1)C1CCN(S(=O)(=O)N2CCCCC2)CC1	.	.	.	?	.	?
COc1ccccc1CNC(=O)Cc1csc2nc(-c3ccc(Cl)cc3)cn12	.	.	.	?	/	?
Cc1ccc(C)c2[nH]c(=O)c(CN(CCN3CCCC3)C(=O)Nc3cccc(Cl)c3)cc12	.	.	.	18µM	.	23µM
COc1nc(Nc2ccc(OC)c(Cl)c2)nc(OC)n1	.	.	.	?	.	.
Cc1cccc(NC(=O)/C(C#N)=C\c2cc(C)n(-c3ccc(C(=O)O)cc3)c2C)c1	.	.	.	18µM	.	?
Cc1c(NC(=O)Oc2ccccc2)sc(=S)n1C	.	.	.	?	15µM	?
Cc1ccc(-c2cc(C(F)F)n3ncc(C(=O)Nc4ccc(S(=O)(=O)Nc5ccccc5C)cc4)c3n2)cc1	.	.	.	.	.	.
CCc1nn2c(=O)cc(COC(=O)c3ccccc3NC(=O)COc3ccccc3C)nc2s1	.	.	.	5.2µM	/	4.1µM
O=C1/C(=C\c2ccc(O)c(O)c2)N=C2CCCCCN12	.	.	.	?	.	23µM
